# Assay outcomes as filed in PubChem BioAssay.
# TEAD-YAP inh – TEAD-YAP interaction inhibition, primary screen, TEAD-YAP interaction inhibitor project, luminescence, HEK-TIYL cells | inhibition, % at 9.12 µM | 640,000 compounds, 1.4% hits | TEAD-Gal4/YAP UAS-luciferase luminescence; in the data active means inhibition above about 32%;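 further: 0% = median of test compound wells and 100% = reference inhibitor wells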
# GPR151 activ – activators of human GPR151, primary screen, cell-based, PathHunter beta-arrestin, luminescence | G-protein coupled receptor 151 (Homo sapiens), Q8TDV0 | PathHunter beta-arrestin GPR151 cells | activation, % at 11.2 µM | 650,000 compounds, 1% hits; in the data active means activation above about 4.9%;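 further: 0% = median of compound wells and 100% = cells with positive control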
# FBW7 activator – FBW7 E3 ligase activators, primary screen, biochemical, AlphaScreen, human; F-box/WD repeat-containing protein 7 (Homo sapiens), Q969H0; normalized activity (activation), % at 26.1 µM; AlphaScreen FBW7–phospho-cyclin E peptide binding, activator screen; 650,000 compounds, 0.13% hits; in the data active means normalized activity above about 1.9%;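 further: purified mutant Fbw7 with reduced substrate affinity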
# MITF primary – MITF inhibitors, primary screen, biochemical, AlphaScreen, human | AlphaScreen MITF homodimerization, bead proximity signal | inhibition, % at 2.6 µM | 650,000 compounds, 0.91% hits | AID 1259374, 2018; in the data active means inhibition above about 50%;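 further: 0% = vehicle wells with protein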
# Target sequence (O75030 whole entry, looked up): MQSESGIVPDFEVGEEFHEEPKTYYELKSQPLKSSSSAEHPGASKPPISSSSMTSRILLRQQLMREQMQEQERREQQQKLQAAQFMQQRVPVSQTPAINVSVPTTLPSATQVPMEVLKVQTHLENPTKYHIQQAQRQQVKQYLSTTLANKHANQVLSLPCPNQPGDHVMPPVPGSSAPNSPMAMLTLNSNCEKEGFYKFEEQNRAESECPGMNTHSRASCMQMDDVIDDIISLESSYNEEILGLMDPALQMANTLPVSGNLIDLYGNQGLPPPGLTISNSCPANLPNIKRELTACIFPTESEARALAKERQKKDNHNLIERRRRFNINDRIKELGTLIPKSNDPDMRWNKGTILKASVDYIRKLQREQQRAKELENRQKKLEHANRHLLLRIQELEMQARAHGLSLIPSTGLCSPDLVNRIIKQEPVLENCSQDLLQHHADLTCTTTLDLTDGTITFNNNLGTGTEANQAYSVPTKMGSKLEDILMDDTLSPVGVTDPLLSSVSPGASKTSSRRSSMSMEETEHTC
# The depositor's hits bear a star. Rows were chosen to be rich in hits. Some 3.5% of all compounds tested hit in one or more screens of this group.
SMILES,TEAD-YAP inh,GPR151 activ,FBW7 activator,MITF primary
CC(C)(C)C(=O)Nc1ccc2nn(-c3ccccc3)nc2c1,81.6*,1.6,0.0,-1.7
OCCCNc1ccc2ncc(-c3ccsc3)n2n1,51.0*,-1.6,0.8,-0.2
O=C1NC(=O)N(Cc2ccccc2)C(=O)/C1=C/c1ccc(Br)o1,10.8,-1.1,-0.7,57.7*
Nc1c(C(=O)NCc2ccccc2)nnn1Cc1cccc(C(F)(F)F)c1,48.4*,0.2,-0.1,-10.6
c1ccc(Nc2nccn3c(-c4ccoc4)cnc23)cc1,66.2*,-4.8,0.3,0.3
CC(=O)c1cccc(NC(=O)c2oc3ccc4c(c3c2C)C(=O)CC(C)(C)O4)c1,51.9*,-0.4,0.0,0.9
CCNc1nc(NC(C)(C)C)nc(SC(C(C)=O)C(C)=O)n1,42.3*,2.3,-0.1,3.1
COc1ccc(OC)c(/C=C2/NC(=O)N(Cc3ccc(Br)cc3)C2=O)c1,2.6,2.0,0.1,-4.3
O=C(Nc1cccc(Cl)c1F)c1cnc(Nc2ccnc(Nc3ccc(N4CCOCC4)cc3)c2)s1,0.5,-1.2,-0.2,20.2
CC1CCN(S(=O)(=O)c2ccc(C(=O)Nc3cccc4c3C(=O)NC4=O)cc2)CC1,4.6,-0.1,0.2,3.3
Cc1ccc(-n2ncc3c(SCC(=O)NCc4ccco4)ncnc32)c(C)c1,38.7*,-1.5,0.2,6.0
c1ccc(Nc2nc(N3CCN(c4ccccn4)CC3)nc3nc[nH]c23)cc1,-0.9,-0.2,0.1,-3.5
COc1cc(Br)cc(/C=N/NC(=O)c2ccc(C)nc2)c1O,27.9,0.2,-0.8,64.3*
CC(C)N(CCNc1nc(-c2csc3ccccc23)nc2c1ncn2Cc1ccc(C(F)(F)F)cc1)C(C)C,6.0,-0.3,0.0,7.9
O=C(NCc1ccccc1)/C(=C/c1ccc(O)cc1)NC(=O)c1ccco1,-3.5,0.0,0.1,-1.9
Cc1cnc(Nc2ccc(N3CCOCC3)cc2)nc1Nc1ccc2c(c1)OCO2,79.6*,3.6,-0.3,18.4
COc1ccc(C(=O)/C=C(\C)Nc2ccc(O)cc2C)cc1,-6.9,-0.6,-0.2,2.0
CCOC(=O)N1CCN(C(=O)CSc2nnc(-c3c[nH]c4ccccc34)n2CC)CC1,35.8*,-1.9,0.0,-13.1
Cc1nc(C)c(CC(=O)Nc2nc3c(s2)CCCC3)s1,40.4*,0.0,0.0,3.7
O=S(=O)(Nc1ccc(Br)c2cccnc12)c1ccccc1,32.8*,-1.9,-0.1,18.8
CCOC(=O)CC(=O)c1sc2c(c1N)c(=O)[nH]c(=O)n2-c1ccccc1C,5.6,-0.2,0.0,1.6
CCN(CC)C(=O)c1ccc(S(=O)(=O)c2ccc(Br)cc2)c([N+](=O)[O-])c1,48.6*,-1.5,0.2,10.7
O=C(CSc1nnnn1-c1ccccc1)Nc1cccc(NC(=O)C23CC4CC(CC(C4)C2)C3)c1,71.6*,-0.5,-0.4,8.5
Cc1nc(CN2CCN(Cc3ccc(OCC(O)CN4CCCCC4)cc3)CC2)cs1 (configuration not stated),2.8,2.4,0.1,43.8
COc1ccccc1NC(=O)c1ccc(SCC(=O)NCc2ccccc2)c([N+](=O)[O-])c1,2.8,-0.1,0.3,0.8
SMILES,TEAD-YAP inh,GPR151 activ,FBW7 activator,MITF primary
Nc1nc(SCC(=O)NC2CCCCCCC2)n[nH]1,2.8,1.8,0.1,2.0
O=C(c1ccc(S(=O)(=O)c2ccc(F)cc2)c([N+](=O)[O-])c1)N1CCCCCC1,33.9*,-0.4,-0.1,-3.5
CC(C)(C)OC(=O)N1CCc2c(cnn2-c2cccc(C(=O)Nc3ccc(N4CCOCC4)cc3)c2)C1,0.7,-0.9,4.1*,12.4
CCc1nnc(NS(=O)(=O)c2ccc(NC(=O)c3ccccc3)cc2)s1,8.8,1.6,-0.1,1.6
O=C(N/N=C/c1c2ccccc2cc2ccccc12)C(=O)NC1CC1,56.9*,1.0,1.3,-4.2
Cc1ccc(-c2nc3cccc(O)c3nc2-c2ccc(C)cc2)cc1,8.5,0.0,-0.1,-8.4
OC1CCN(c2ccnc3c(-c4ccc(Cl)cc4)cnn23)CC1,-50.4,-0.2,-0.3,-16.1
Cc1cnc(NCc2ccc3c(c2)OCO3)nc1Nc1ccc2c(c1)OCO2,4.0,1.4,-0.1,-1.5
CC1CCN(c2cc(NCCC(=O)O)c3c4c(onc24)-c2ccccc2C3=O)CC1,31.5,-1.1,-0.5,54.8*
CCOc1ccc(Nc2nc(-c3c(C)nc4ncccn34)cs2)cc1,58.4*,0.7,0.0,-6.1
CC(C)Cc1cc(C(=O)Nc2cccc(O)c2)no1,86.7*,-1.0,-0.1,5.1
O=C(c1ccc(S(=O)(=O)c2ccc(F)cc2)c([N+](=O)[O-])c1)N1CCC2(CC1)OCCO2,4.3,-0.4,-0.1,2.0
O=C(O)CCCN1C(=O)/C(=C\c2ccc(O)cc2)SC1=S,66.5*,-6.6,-0.2,3.1
Cc1ccc(C2CC(c3cccs3)=NN2C(=O)CSc2nnc(CNC(=O)c3cccc(C)c3)n2C)cc1 (configuration not stated),15.8,-0.3,-0.1,0.9
OCc1ccc(CN2CCC(CO)(Cc3ccc(Cl)cc3)CC2)o1,10.2,0.9,-0.2,3.3
Cc1sc(NC(=O)c2ccc(Cl)s2)c(C(N)=O)c1-c1ccc(F)cc1,36.0*,0.7,0.1,7.5
Nc1nccc(-c2ccc3nc(C4COc5ccc(F)cc5C4)[nH]c3c2)n1 (configuration not stated),42.9*,-1.1,0.0,2.2
Cc1cncc2c(S(=O)(=O)N3CC[C@H](NC(=O)[C@@H](C)O)C3)cccc12,-8.2,0.8,0.1,-1.4
COc1ccc(C)cc1-n1c(C)cc(/C=C2/C(=N)N3C=C(C)SC3=NC2=O)c1C,50.9*,0.0,-0.1,-6.7
O=C(Oc1ccc(/C=C/c2ccncc2)cc1)c1ccco1,35.1*,-4.9,0.1,8.5
COc1ccc(NS(=O)(=O)c2ccc3ccccc3c2)c2ncccc12,25.6,-1.0,-0.4,30.4
COc1ccc(C(=O)c2ccc(N(C)C)cc2)c(OC)c1,54.8*,0.5,0.0,4.2
O=C(CSc1nc2ccccc2o1)Nc1ccccc1Cl,-41.5,-0.5,-0.1,3.0
COc1cc(Nc2nc(Nc3cnccn3)nc3c2ncn3C(C)C)cc(OC)c1OC,47.5*,2.0,-0.1,5.2
